# Screens deposited in PubChem by several laboratories.
# Only some compounds are listed: those with a hit (about 1.2% of all), similar ones and a draw of the others.
# EBV LMP1 NFkB: EBV LMP1-driven NF-kappaB luciferase reporter inhibitors, primary screen, cell-based, luminescence, single point. AID 504558, 2011. inhibition, % at 12.5 µM. hit rate 0.69% among 350,000. LMP1-induced NF-kappaB luciferase reporter cells; in the data active = inhibition above about 41%; inconclusive = no clear call, values can overlap the other calls;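 also: 0% = neutral control wells and 100% = reference inhibitor control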
# SRC3 inh: SRC3 coactivator transcriptional activity inhibitors, primary screen, cell-based, luminescence; hit rate 0.17% among 360,000; HEK293 GAL4-SRC3 luciferase reporter; inhibition, % at 3.6 µM; Nuclear receptor coactivator 3 (Homo sapiens), Q9Y6Q9;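 active = inhibition above a per-campaign cutoff, the mean of all compounds plus 3 SD, cut at about 60% in these data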;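 also: 0% = DMSO-treated cells and 100% = gossypol-treated cells at 36 µM; higher means less SRC3-driven luciferase light from the GAL4 reporter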
# NCOA1 inh: SRC1 coactivator transcriptional activity inhibitors, primary screen, cell-based, luminescence. Nuclear receptor coactivator 1 (Homo sapiens), Q15788. HEK293 GAL4-SRC1 luciferase reporter. inhibition, % at 3.6 µM. hit rate 0.12% among 360,000. AID 588354, 2011;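 active = inhibition above the campaign mean plus 3 SD, with each screening campaign given its own cutoff, cut at about 60% in these data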;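 also: 0% = DMSO treated cells and 100% = gossypol at 36 µM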
# Shn3 3UTR inh: reduction of Shn3 3'UTR firefly luciferase signal, primary screen, Schnurri-3 inhibitor project, cell-based, Clone20 osteoblasts, set 2; Clone20 osteoblast Shn3 3'UTR firefly luciferase, 24 h; hit rate 0.52% among 360,000; inhibition, % at 12.5 µM; AID 588674, 2011;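 active = mean inhibition of at least 75% with every replicate also reaching 75%; inconclusive = mean inhibition at least 75% but some replicate below; inactive = mean inhibition below 75%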;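 also: 0% = median of neutral control wells and 100% = pilot-screen positive control compound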
# NCOA2 inhibitor: inhibition of GAL4-SRC2 driven luciferase reporter, primary screen, SRC2 inhibitor project, cell-based, luminescence | HEK293 GAL4-SRC2 luciferase reporter | inhibition, % at 9 µM | hit rate 0.17% among 370,000;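 active = inhibition above the mean inhibition of all tested compounds plus 3 SD, set per campaign, cut at about 52% in these data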;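 also: 0% = DMSO treated cells and 100% = cells given Gossypol at 36 µM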
# LRH-1 inv ag: LRH-1 (NR5A2) inverse agonists, primary screen, cell-based, luminescence, HEK293T, StAR-luciferase reporter. Nuclear receptor subfamily 5 group A member 2 (Homo sapiens), O00482. LRH-1 transfected, 24 h. inhibition, % at 3.6 µM. hit rate 0.13% among 360,000. AID 602396, 2012;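 active = inhibition above the mean inhibition of all tested compounds plus 3 SD, cut at about 73% in these data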;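 also: 0% = DMSO wells and 100% = reporter-only cells lacking LRH-1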
# Target sequence (O00482 whole entry, looked up): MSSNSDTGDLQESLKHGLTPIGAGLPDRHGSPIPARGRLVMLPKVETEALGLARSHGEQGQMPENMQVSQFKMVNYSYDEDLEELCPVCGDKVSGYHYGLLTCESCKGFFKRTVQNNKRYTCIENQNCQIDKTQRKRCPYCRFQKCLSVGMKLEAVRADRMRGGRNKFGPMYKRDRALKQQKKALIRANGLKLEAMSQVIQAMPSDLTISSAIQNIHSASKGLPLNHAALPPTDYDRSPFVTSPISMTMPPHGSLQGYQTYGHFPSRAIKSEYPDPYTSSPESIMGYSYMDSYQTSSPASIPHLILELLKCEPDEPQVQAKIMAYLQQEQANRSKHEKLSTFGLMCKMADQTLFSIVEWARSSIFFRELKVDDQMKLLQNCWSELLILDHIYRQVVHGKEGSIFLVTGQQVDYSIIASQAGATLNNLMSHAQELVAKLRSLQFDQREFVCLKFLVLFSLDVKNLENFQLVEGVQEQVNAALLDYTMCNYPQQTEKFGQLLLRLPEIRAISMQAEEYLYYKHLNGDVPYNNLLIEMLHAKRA
# An asterisk follows results filed as active; ? = inconclusive; / = no result shown.
SMILES,EBV LMP1 NFkB,SRC3 inh,NCOA1 inh,Shn3 3UTR inh,NCOA2 inhibitor,LRH-1 inv ag
COc1ccc(C(=O)N/N=C(\C)c2ccccn2)cc1OC,27,19,15,91*,15,35
N#Cc1c(NCc2ccccc2)ccnc1NCc1cccnc1,7,28,5,85*,28,23
COc1ccc(/C=C/C(=O)C(C(N)=O)=C2SCCS2)cc1,-6,-22,-31,-53,-11,-20
CC1C(=O)N(Cc2cn(CCC3OCCCO3)nn2)CCS(=O)(=O)N1Cc1ccc(-c2ccc(Cl)c(Cl)c2)cc1 (stereo unspecified),6,2,-4,92*,12,1
Cc1c(C(=O)N(Cc2ccc(F)cc2)C2CCS(=O)(=O)C2)oc2ccccc12 (stereo unspecified),-12,19,-30,-9,-4,94*
COc1ccccc1-c1nnc(Sc2nc([N+](=O)[O-])nn2C)o1,57*,73*,64*,-40,65*,75*
COc1cc(-c2nnc(-c3cc(-c4ccccc4)nc4ccccc34)o2)cc(OC)c1OC,8,2,-9,2,94*,9
CC1C2CC(C/C2=N/NC(=O)c2cccs2)C1(C)C (stereo unspecified),-14,-65,-76,-60,-60,-177
C[C@H](O)[C@@H]1CN2CCc3ccc(N4CCOCC4)cc3[C@@H]2C[C@@H]1N(C)CC1CCCCC1,/,/,/,/,18,/
COc1cccc(N2CCN(C(=O)c3ccc(CS(=O)Cc4ccccc4Cl)o3)CC2)c1 (stereo unspecified),5,-6,10,19,-16,3
O=C(COC(=O)CNC(=O)C1CCCCC1)Nc1cc(C(F)(F)F)ccc1Cl,9,-18,2,-10,12,-6
Cc1ccc(NC(=S)NNC(=O)CSc2nnc(SCc3cccc4ccccc34)s2)cc1,/,/,/,/,0,/
COc1ccc2[nH]c3c(N4CC(C)OC(C)C4)ncnc3c2c1 (stereo unspecified),/,/,/,/,12,/
CCOC(=O)c1ccc(N2CC(O)=C(c3nc4ccccc4c(=O)[nH]3)C2=N)cc1,2,8,-12,-12,3,6
CC1(C)CC(N2CCN(Cc3ccccc3)CC2)=CC(=[N+]2CCCCC2)C1,15,44,37,82,29,57
COc1ccc(C(=O)c2c(C(F)(F)F)oc3c2C(=O)c2ccccc2C3=O)cc1,85*,41,13,97*,/,4
CCOC(=O)C1=C(C)N(C)C(=O)NC1c1ccccc1OC (stereo unspecified),40*,-8,-29,0,8,-5
CCOC(=O)Cc1ccc(NC(=O)c2ccccc2Br)cc1,4,-3,-5,4,-11,10
O=C(Nc1ncc2c(n1)CC(c1ccco1)CC2=O)c1ccccc1 (stereo unspecified),-4,-11,-33,-30,-21,-49
COc1ccccc1N1CCN(Cc2cc(Br)c(O)c3ncccc23)CC1,17,54,46,70,28,73*
Cc1ccc(/C=C2\SC(N)=NC2=O)s1,-5,3,-13,-7,-11,-4
Cc1cc(/C=C2\Cc3ccccc3C2=O)c(C)n1-c1ccccc1,44*,51,50,47,23,-55
O=S1(=O)c2ccc(N3CCN(Cc4ccccc4F)CC3)cc2Oc2ccccc2CN1Cc1cn(Cc2cccc(C(F)(F)F)c2)nn1,/,/,/,/,-9,/
CN(C)Cc1cc(C(C)(C)C)cc(N2CCOCC2)c1O,68*,-20,-18,-60,9,12
CCS(=O)(=O)c1ccc(N=Nc2ccc(O)c3ncccc23)c(OC)c1,-14,22,-36,95*,-5,8
SMILES,EBV LMP1 NFkB,SRC3 inh,NCOA1 inh,Shn3 3UTR inh,NCOA2 inhibitor,LRH-1 inv ag
COc1ccc2cc3c(N)nn(C(=O)c4ccc(F)cc4)c3nc2c1,38,49,60,1,31,20
COC(=O)c1cn(-c2ccc(-c3noc4c3C(=O)N(CC(=O)N3CCOCC3)CC4)cc2)nn1,/,/,/,/,-12,/
O=C(Nc1nc(-c2ccccc2)cs1)c1ccccc1NS(=O)(=O)c1ccc(F)cc1,?,60,44,49,25,75*
NC(=O)c1cc(N2C(=O)C=CC2=O)ccc1Cl,-1,-18,3,94*,/,-8
CCOC(=O)[C@]12CCCCC/C=C\1N(Cc1ccc(OC)cc1)C(=O)[C@H]2CC(=O)NCc1cccs1,/,/,/,/,-21,/
COc1ccc([C@H]2OC(=O)C[C@H]2C(=O)N2CCCC2)cc1OC,/,/,/,/,-5,/
CC(C)c1ccc(NC(=O)Nc2nc(C(N)CCc3ccccc3)cs2)cc1 (stereo unspecified),/,8,11,97*,4,-6
C#CCNC(=O)C[C@H]1C[C@@]2(C(=O)OC)C(=C[C@H](C(C)C)O[C@@H]2C2CC2)N(CCC2=CCCCC2)C1=O,/,/,/,/,18,/
COc1ccc(/C=C2\CC/C(=C\c3ccc(OC)c(OC)c3)C2=O)cc1OC,3,51,45,-37,65*,7
CC1CCN(c2ccc(-c3cccs3)nn2)CC1,57*,41,18,55,62*,32
Cc1ccc(C)c(OCCn2cc(C(=O)O)c3ccccc32)c1,-3,-7,-5,-24,-1,14
CCOC(=O)COc1ccc2ccccc2c1/C=C/[N+](=O)[O-],12,16,9,95*,8,9
Fc1ccc(NC(=S)N2CCCN(c3ccc(C(F)(F)F)cn3)CC2)c(F)c1,19,19,25,89*,18,43
CCOc1ccc(S(=O)(=O)NCc2ccncc2)cc1,-2,6,9,90*,10,47
COc1cc(C(=O)/C=C/c2cccnc2)c([N+](=O)[O-])cc1OC,18,56,40,26,61*,51
Cn1nnnc1Sc1ncnc2scc(-c3cccc(S(C)(=O)=O)c3)c12,47*,30,11,60,38,11
CCCCC/C=C\C/C=C\C/C=C\CCCCC(=O)O,53*,8,1,-5,20,4
CN(C)C(=O)c1cccc(-c2ccc3nncn3c2)c1,/,1,8,-12,-16,18
CCCCN1C2CCCC1CC(NC(=O)C1CCCCC1)C2 (stereo unspecified),51*,10,-8,1,7,1
O=C(Nc1nc2cc3c(cc2s1)OCO3)c1ccco1,58*,-32,-45,46,-1,-86
CN(C)CC1CCC/C(=C\c2ccc(OC(=O)c3ccc(Cl)cc3)cc2)C1=O (stereo unspecified),25,51,67*,46,-21,53
Cc1ccc(NC(=O)Cc2cccc(OC(F)F)c2)c(S(=O)(=O)N2CCOCC2)c1,/,/,/,/,3,/
CCC(C)NS(=O)(=O)c1ccc(S(=O)(=O)N2CCCC3(CCCCC3)C2)cc1 (stereo unspecified),17,9,-4,86*,-4,13
COc1cc2c3nnc(-c4ccc(F)cc4)c-3cn(Cc3ccc(F)cc3)c2cc1OC,-4,0,-12,-13,3,-11
Cc1ccc(CN2CCCCC(NC(=O)Cc3cccs3)C2=O)cc1 (stereo unspecified),/,/,/,/,14,/
